Our source for the Percent Effect values is ChEMBL document CHEMBL3988442, “University of Dundee, Small-Polar-MMV Screening Library” (2021).

Assay [1] concerns the target T1, Aspartate--tRNA(Asp/Asn) ligase (Mycobacterium tuberculosis (strain ATCC 25618 / H37Rv)) (UniProt P9WFW3). Also: in the data most compounds retested in dose-response had high values.
T1 sequence (whole entry): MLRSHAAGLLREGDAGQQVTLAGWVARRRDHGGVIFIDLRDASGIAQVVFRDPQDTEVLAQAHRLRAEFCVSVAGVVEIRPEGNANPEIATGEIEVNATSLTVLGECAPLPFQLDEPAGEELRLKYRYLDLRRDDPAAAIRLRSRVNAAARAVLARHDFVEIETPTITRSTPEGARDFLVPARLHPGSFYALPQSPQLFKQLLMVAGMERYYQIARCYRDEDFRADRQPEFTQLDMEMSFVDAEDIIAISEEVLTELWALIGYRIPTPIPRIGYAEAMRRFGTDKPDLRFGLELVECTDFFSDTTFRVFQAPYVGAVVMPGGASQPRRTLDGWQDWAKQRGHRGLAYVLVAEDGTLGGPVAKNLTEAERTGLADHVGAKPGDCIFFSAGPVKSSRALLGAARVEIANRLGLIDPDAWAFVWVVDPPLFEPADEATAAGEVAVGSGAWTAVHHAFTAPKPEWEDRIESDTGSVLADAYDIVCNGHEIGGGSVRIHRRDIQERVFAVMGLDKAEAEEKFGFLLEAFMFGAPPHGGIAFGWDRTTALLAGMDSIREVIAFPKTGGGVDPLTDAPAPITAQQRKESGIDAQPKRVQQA
Put plainly: Assay for Asp RNA synthetase-1 from Mycobacterium tuberculosis. It is filed as functional. More on the design: scale not given: direction of the effect not stated beside the values. The following applies: 30 µM.

Assay [2] addresses Shiga toxin 2 (Escherichia coli O157:H7) (UniProt P09385+P09386). Put plainly: E. coli 0.157:H7 Shiga Toxin SOP - stx2 screening assay. It is filed as functional. Also noted: scale not given: direction of the effect not stated beside the values. The following applies: 30 µM.

For the compound `N#CC1(C(=O)N2CCN(c3nccs3)CC2)CCCCC1`, the figures for the Percent Effect in assay [1] and in assay [2] were -2.57% and 33.3%, respectively.
`O=C(NCCN1CCOCC1)c1cc(-c2ccc3c(c2)CCO3)n[nH]1`: the Percent Effect is 2.35% in assay [1] and -67.8% in assay [2].
Consider `CCc1n[nH]c(C2CN(C(=O)c3ncoc3C(C)C)CCO2)n1` (centres undefined), for which the Percent Effect was 2.8% in assay [1] and -12.1% in assay [2].
Regarding `O=C(NCCCNC(=O)c1cccc(O)c1)NCc1ccccc1F`, the Percent Effect in assay [1] was -5.63%; in assay [2], -41.9%.
In the case of `CN(Cc1ccc(OC(F)F)cc1)C(=O)CS(=O)(=O)c1ccc(Cl)cc1`, the Percent Effect in assay [1] was 0.524%; in assay [2] it was 15%.
As for `CN1CCOC(CNCc2coc(-c3ccccc3)n2)C1` (centres undefined), the figures for the Percent Effect in assay [1] and in assay [2] were -1.77% and -3.88%, respectively.
The corresponding values for `Cn1cc(Br)c(=O)c(NS(=O)(=O)c2ccc(F)cc2)c1` are -2.87% and -1.63%.
Consider `CC(=O)N1CC(=O)N(c2cnn(C)c2)CC12CCN(Cc1ccoc1)C2` (centres undefined), for which the values for the Percent Effect in assay [1] and in assay [2] were -2.35% and 0.489%, respectively.
The like results for `Cc1cc(C(=O)N2CCC(c3nccn3Cc3ccncc3)CC2)no1` were, in that order, 10.1% and 4.34%.
For `CC(C)(C)c1nnc(CN2CCCC2c2noc(C3CC3)n2)o1` (centres undefined), the results for the Percent Effect in assay [1] and in assay [2] were 0.758% and 0.0549%, respectively.
On to `COCCC(=O)N1CCC2(COCc3cnc(-c4ccccc4)nc32)C1` (centres undefined), for which the Percent Effect is -4.87% in assay [1] and -3.09% in assay [2].
The like results for `Cc1nc(N)cc(C2CN(C(=O)c3ccn(C)n3)CCO2)n1` (centres undefined) were, in that order, -1.09% and 3.51%.
On to `O=C(c1cccc(Cn2ccnc2)c1)N1CCCC(n2ccnc2)C1` (centres undefined), for which the Percent Effect in assay [1] was -0.874%; in assay [2] it was -7.22%.
On to `CCn1c(Nc2ccccc2OC)nc2c(C)nn(C)c2c1=O`, for which the results for the Percent Effect in assay [1] and in assay [2] were -3.4% and -16.8%, respectively.
Turning to `CN1CCN(CC2CC2)C(=O)c2cnc(N3CCCC3)nc21`, the Percent Effect is -0.103% in assay [1] and -25.1% in assay [2].
The like results for `Cc1ccc(N2CCN(C(=O)COc3nccc(C)n3)CC2)nn1` were, in that order, -6.35% and -50.4%.
With `Cc1nc(-c2ccsc2)ccc1C(=O)NCCN1CCOCC1`, the Percent Effect in assay [1] was -2.94%; in assay [2], -4.33%.
Turning to `Cn1ccc(CN2CCC(NC(=O)NC3CCCCC3)CC2)cc1=O`, the Percent Effect was -0.833% in assay [1] and -11.2% in assay [2].
The corresponding values for `Cc1nc(C)n(CC2CN(Cc3cccc(C#N)c3)CCO2)n1` (centres undefined) are 3.11% and 20.9%.
The like results for `Cc1cccc(-c2noc(CN3CCCC(Cn4cncn4)C3)n2)c1` (centres undefined) were, in that order, -2.23% and -1.3%.
On to `COc1c(C2CCCN2C(=O)c2cccc(C(N)=O)c2)c(C)nn1C` (centres undefined), for which the Percent Effect in assay [1] was found to be 0.375%; in assay [2], 18%.
For the compound `O=C(c1ccco1)N1CCC2(CC1)C(=O)NCCN2CC1CC1`, the results for the Percent Effect in assay [1] and in assay [2] were 10.6% and -10.1%, respectively.
The like results for `CN(C)CCCNC(=O)CNC(=O)N1CCc2c([nH]c3ccccc23)C1` were, in that order, 4.82% and -42.4%.
On to `Clc1ccccc1CN1CCc2nc(C3CCCCN3)ncc2C1` (centres undefined), for which the Percent Effect was 1.4% in assay [1] and -35.9% in assay [2].
For `CCc1nnc2n1CCN(C(=O)c1cc(Br)c[nH]1)C2`, the Percent Effect was -3.52% in assay [1] and -47.9% in assay [2].
The corresponding values for `O=C(NCCCn1cccn1)C1(c2ccc(F)cc2)CC1` are -8.14% and -6.77%.
In the case of `O=C(NCC(O)c1ccc(F)c(F)c1)c1cccnc1O` (centres undefined), the Percent Effect in assay [1] is 2.78%; in assay [2], -4.45%.
The like results for `Cc1ccc(-c2cc(N)c(=O)n(CC(=O)NC3CCCCC3)n2)s1` were, in that order, 1.95% and 13.1%.
In the case of `CC(C)CNC(=O)Nc1ccc(CN2CCOC2=O)cc1`, the values for the Percent Effect in assay [1] and in assay [2] were 1.75% and -53.2%, respectively.
Regarding `Cn1ncc2c1CCCC2NCc1cc(Br)cs1` (centres undefined), the Percent Effect is -1.12% in assay [1] and 7.1% in assay [2].
For `Cc1nocc1C(=O)N1CCc2c(CN(C)C(C)C)n[nH]c2C1`, the Percent Effect in assay [1] turned out to be 0.866%; in assay [2], 3.98%.
As for `Cc1ccc(-c2nc(CN3CCOC(Cn4cccn4)C3)cs2)o1` (centres undefined), the Percent Effect in assay [1] is -1.71%; in assay [2] it was -9.02%.
`CN1CCCC(c2cccc(Cc3ccccc3Cl)n2)C1` (centres undefined): the Percent Effect in assay [1] was -5.43%; in assay [2], 6.38%.
Regarding `CCc1nc(C2CCCN2C(=O)c2ccc3c(c2)nnn3CC)no1` (centres undefined), the Percent Effect is -5.04% in assay [1] and 1.14% in assay [2].
In the case of `Cc1[nH]ccc1C(=O)N1CCC(c2nnc(Cn3ccnc3)n2C)CC1`, the Percent Effect in assay [1] is -1.28%; in assay [2], -20.6%.
As to `CCNc1cc2c(nn1)CCN(C(=O)Cc1noc3ccccc13)C2`, the Percent Effect was -2.87% in assay [1] and 24.9% in assay [2].
In the case of `Cn1cc(-c2cnc(N3CCCC3)nc2)cc1C(=O)O`, the Percent Effect in assay [1] was -9.05%; in assay [2], 10.6%.
Consider `Cc1cc(C)n(CC2CCCCN2C(=O)c2ccc3c(c2)OCO3)n1` (centres undefined), for which the Percent Effect was -5.57% in assay [1] and -5.42% in assay [2].
On to `CC(C)NC(=O)C1CN(C(=O)c2ccco2)CC12CCOCC2` (centres undefined), for which the figures for the Percent Effect in assay [1] and in assay [2] were 9.32% and 1.11%, respectively.
Turning to `CCN1CCOC(CNCc2ccccc2OCc2ccccn2)C1` (centres undefined), the Percent Effect in assay [1] stood at 3.85%; in assay [2], 23.9%.
For `COc1ccc(CCN2CCc3c(nc(C4CC4)n3C)C2)cc1`, the Percent Effect was 4.19% in assay [1] and -51.7% in assay [2].
For the compound `Cc1cccnc1NC(=O)C(C)Cn1nc(C(F)(F)F)cc1C` (centres undefined), the Percent Effect in assay [1] was -2.9%; in assay [2] it was -1.69%.
As to `CC(CNC(=O)Nc1cn[nH]c1)N1CCOCC1` (centres undefined), the Percent Effect in assay [1] turned out to be 1.82%; in assay [2], 26.9%.
For the compound `CCOc1ccc(NC(=O)c2cnc(N3CCCC3)nc2C)cc1`, the Percent Effect is -4.56% in assay [1] and -10.5% in assay [2].
Take `COCCCC1(CO)CCCN(CCc2ccccc2)C1` (centres undefined): the figures for the Percent Effect in assay [1] and in assay [2] were -0.201% and -15.6%, respectively.
For `CC(C)NC(=O)C1CN(C(=O)N2CCCC2)CC12CCOCC2` (centres undefined), the values for the Percent Effect in assay [1] and in assay [2] were -2.03% and 8.24%, respectively.
As for `CC(=O)NCCC1CCCCN1S(=O)(=O)c1cccc(C#N)c1` (centres undefined), the Percent Effect was -1.28% in assay [1] and -30% in assay [2].
Take `COc1ccccc1OCC(=O)NCC(O)(c1ccccc1)C1CC1` (centres undefined): the values for the Percent Effect in assay [1] and in assay [2] were -1.26% and 6.19%, respectively.
In the case of `CC(C)c1nc(C2CCCN2Cc2ccn(C)c(=O)c2)no1` (centres undefined), the Percent Effect in assay [1] was 3.39%; in assay [2] it was -44.4%.
Regarding `CCOc1ccc(Cl)c(C(=O)N2CCN(c3cnccn3)CC2)n1`, the Percent Effect in assay [1] is -1.79%; in assay [2] it was -46.8%.
For the compound `Cc1noc(CN2CCOC(CN(C)C)C2)n1` (centres undefined), the Percent Effect is -7.81% in assay [1] and -10.9% in assay [2].
Turning to `COc1cc(CNCc2c(C)nn(C)c2N(C)C)ccc1C`, the Percent Effect in assay [1] was -3.09%; in assay [2], 9.03%.
